Source: PubChem BioAssay (Tox21)
Inconclusive results are not listed. A call without a number means that no potency is given here. Activity calls are given as the source filed them. Calls come from the whole dose curve.

Each compound was assayed against Progesterone receptor (Homo sapiens) (UniProt P06401) (assay: qHTS assay to identify small molecule agonists of the progesterone receptor (PR) signaling pathway (AID 1346784; note: nearly all actives have a fitted effect of over 30% in size)). Conditions: PR-UAS-bla HEK293T, beta-lactamase FRET ratio, 16 h; series mostly up to 92.4 µM.
Source text: U.S. Tox21 Program National Center for Advancing Translational Sciences [NCATS] NIH Chemical Genomics Center [NCGC] U.S. Environmental Protection Agency [EPA] National Institutes of Environmental Health Sciences [NIEHS] National Toxicology Program [NTP] U.S. Food and Drug Administration [FDA] […] Endocrine disrupting chemicals (EDCs) and their interactions with steroid hormone receptors like PR causes disruption of normal endocrine function. To identify the compounds that activate PR signaling, a PR-UAS-bla GripTite cell line i.e. PR-UAS-bla HEK 293T (Invitrogen, Carlsbad, CA, USA) containing a beta-lactamase reporter gene under the control of an Upstream Activator Sequence (UAS) was used to screen Tox21 10K compound library.
Tox21 Assay Protocol Summary: PR-UAS-bla HEK 293T cells were dispensed at 3,000 cells/5 uL of assay medium containing 2% charcoal stripped FBS per well into black wall/clear-bottom 1536-well plates using a Multidrop Combi (ThermoFisher Scientific, Waltham, MA) dispenser. After the assay plates were incubated at a 37C and 5% CO2 for 6hr, 23 nL of compounds dissolved in DMSO, positive controls or DMSO only was transferred to the assay plate by a Pintool station (Kalypsys, San Diego, CA). The plates were incubated at 37C and 5% CO2 for 16hr. Then 1 uL of LiveBLAzer B/G FRET substrate was added using a BioRAPTR FRD (Flying Reagent Dispenser, Aurora Discovery, San Diego, CA). After the plates were incubated at room temperature for 2 hours, fluorescence intensity was measured by an Envision plate reader (PerkinElmer, Shelton, CT).

Sequence of Progesterone receptor (Homo sapiens) (P06401 whole entry, looked up): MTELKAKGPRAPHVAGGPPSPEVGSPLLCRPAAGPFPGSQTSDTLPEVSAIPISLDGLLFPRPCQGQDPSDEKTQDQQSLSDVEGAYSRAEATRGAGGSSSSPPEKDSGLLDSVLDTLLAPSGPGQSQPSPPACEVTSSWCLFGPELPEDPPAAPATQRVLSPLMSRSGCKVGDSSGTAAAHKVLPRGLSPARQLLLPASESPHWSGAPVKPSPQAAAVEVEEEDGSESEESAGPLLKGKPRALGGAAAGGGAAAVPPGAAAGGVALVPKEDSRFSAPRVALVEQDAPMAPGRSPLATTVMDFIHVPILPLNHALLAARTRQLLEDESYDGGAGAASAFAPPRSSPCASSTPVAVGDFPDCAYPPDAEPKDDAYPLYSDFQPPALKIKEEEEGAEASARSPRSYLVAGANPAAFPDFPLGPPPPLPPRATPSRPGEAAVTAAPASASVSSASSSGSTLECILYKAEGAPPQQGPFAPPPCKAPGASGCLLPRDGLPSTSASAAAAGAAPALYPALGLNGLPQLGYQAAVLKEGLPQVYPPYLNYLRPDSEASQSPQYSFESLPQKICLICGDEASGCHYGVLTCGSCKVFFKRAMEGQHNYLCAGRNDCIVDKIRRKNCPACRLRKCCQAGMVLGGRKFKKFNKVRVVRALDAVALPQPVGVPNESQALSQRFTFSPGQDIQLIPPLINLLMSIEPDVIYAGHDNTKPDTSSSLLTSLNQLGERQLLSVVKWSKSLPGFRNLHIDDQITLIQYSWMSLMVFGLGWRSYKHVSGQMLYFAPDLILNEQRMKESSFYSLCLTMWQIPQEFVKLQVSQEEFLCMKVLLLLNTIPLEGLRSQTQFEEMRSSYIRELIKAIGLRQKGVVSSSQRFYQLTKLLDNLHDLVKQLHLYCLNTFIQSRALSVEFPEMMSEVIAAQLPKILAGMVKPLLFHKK

SMILES	Potency	activation
CCO[Si](CC)(OCC)OCC	inactive	–
CC(C)=CCC/C(C)=C/COC=O	inactive	–
CC(=O)C(C)O (stereo not given)	inactive	–
OCCN1CCOCC1	inactive	–
CC1=C(C(=O)O)N2C(=O)[C@@H](NC(=O)[C@H](N)c3ccccc3)[C@H]2SC1	inactive	–
O=[N+]([O-])c1c(Cl)cc(Cl)cc1Cl	inactive	–
CC(C)NC(=O)c1ccc(C=O)cc1	inactive	–
CC12CCC(C1)C(C)(C)C2O (stereo not given)	inactive	–
CC1OCCC1=O (stereo not given)	inactive	–
Cn1c(=O)c2c(ncn2CCO)n(C)c1=O	inactive	–
CC(C)(CO)C(O)C(=O)NCCCO (stereo not given)	inactive	–
CC1c2ccccc2CN1NC(=O)c1ccc(Cl)c(S(N)(=O)=O)c1 (stereo not given)	inactive	–
c1ccc2c(CC3=NCCN3)cccc2c1	inactive	–
O=C1CCCCO1	inactive	–
O/N=C/C=N/O	inactive	–
CCC(=O)CC	inactive	–
c1ccc(B(c2ccccc2)c2ccccc2)cc1	inactive	–
COS(=O)(=O)O	inactive	–
C#CCN[C@@H]1CCc2ccccc21	inactive	–
ONc1ccccc1	inactive	–

SMILES	Potency	activation
O=S(=O)(O)c1ccc2c(N=Nc3ccc(S(=O)(=O)O)c4ccccc34)c(O)c(S(=O)(=O)O)cc2c1	–	2.07% [at 8.39 µM] (inactive)
COc1cc2c(cc1OC)C(=O)C(CC1CCN(Cc3ccccc3)CC1)C2 (stereo not given)	inactive	–
CCCC(CC)c1ccccc1 (stereo not given)	inactive	–
O=C1OCCO1	inactive	–
CN1C[C@@H]2C[C@H]1CN2c1cc2c(cc1F)c(=O)c(C(=O)O)cn2C1CC1	–	6.66% [at 19 µM] (inactive)
CC(C)NCC(O)c1ccc2ccccc2c1 (stereo not given)	inactive	–
CSc1cnccn1	inactive	–
CCCCCCCCCCOC(C)=O	inactive	–
O=C(O)CNC(=O)CNC(=O)CNC(=O)CSC(=O)c1ccccc1	inactive	–
Cc1c(NC(=O)c2cccnc2)c(=O)n(-c2ccccc2)n1C	inactive	–
CCc1occc(=O)c1O	inactive	–
N#Cc1ccccc1O	inactive	–
COc1nc(N)nc2nc[nH]c12	inactive	–
C[Si]1(C)O[Si](C)(C)O[Si](C)(C)O[Si](C)(C)O[Si](C)(C)O1	inactive	–
Cc1c(C(=O)c2c[nH]n(C)c2=O)ccc(S(C)(=O)=O)c1C1=NOCC1	inactive	–
CC(C)(C)NC[C@H](O)COc1cccc2c1CCCC2=O	inactive	–
CC1=C(O)C(=O)C(C)O1 (stereo not given)	inactive	–
CC1(C)Cc2cccc(N)c2O1	inactive	–
CC(=O)OC(C)=O	inactive	–
C=CC/C=C/C	inactive	–
